In PubChem BioAssay AID1159580 (chemical genetic matrix, 2015):
About 2,000 (36%) of roughly 5,500 compounds were called active. About 18% were inconclusive and are not listed. Rule as the data show it: active = normalized growth mostly below about 0.91 (no sharp cut-off); inconclusive = no clear call, values can overlap the other calls; inactive = mostly above about 0.92. Some of the results follow.

Assay: chemical genetic growth profiling, strain panel (AID 1159580);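 also: tested at 20 µM; growth read once vehicle control cultures reached saturation at 30 °C; 1 = growth at the plate median or of vehicle wells; lower values mean less growth of the strain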
Conditions: growth OD

Measured: normalized growth

CC(=O)OCC[C@H](C)CCC=C(C)C
inactive: S. cerevisiae deletion strains, locus YJR043C, strain POL32, stronger effect = lower value 1.01 | S. cerevisiae deletion strains, locus YJR066W, strain TOR1, stronger effect = lower value 0.979 | S. cerevisiae deletion strains, locus YKL009W, strain mrt4, stronger effect = lower value 1.01 | S. cerevisiae deletion strains, locus YKL068W, stronger effect = lower value 1.03 | S. cerevisiae deletion strains, locus YKL085W, strain MDH1 (second series), stronger effect = lower value 1.01 | S. cerevisiae deletion strains, locus YKL085W, strain MDH1, stronger effect = lower value 1.01 | S. cerevisiae deletion strains, locus YKL160W, strain elf1, stronger effect = lower value 0.978 | S. cerevisiae deletion strains, locus YKL190W, strain CNB1, stronger effect = lower value 1.01 | S. cerevisiae deletion strains, locus YKR001C, strain vps1, stronger effect = lower value 1.03 | S. cerevisiae deletion strains, locus YKR026C, strain gcn3, stronger effect = lower value 0.994 | S. cerevisiae deletion strains, locus YKR091W, strain srl3, stronger effect = lower value 0.986 | S. cerevisiae deletion strains, locus YLL001W, strain dnm1, stronger effect = lower value 1.03 | S. cerevisiae deletion strains, locus YLL026W, stronger effect = lower value 1.03 | S. cerevisiae deletion strains, locus YLL041C, strain sdh2, stronger effect = lower value 1.02 | S. cerevisiae deletion strains, locus YLR027C, strain aat2, stronger effect = lower value 1.02 | S. cerevisiae deletion strains, locus YLR039C, strain RIC1, stronger effect = lower value 1.08 | S. cerevisiae deletion strains, locus YLR058C, strain SHM2, stronger effect = lower value 1.02 | S. cerevisiae deletion strains, locus YLR102C, strain apc9, stronger effect = lower value 1.02 | S. cerevisiae deletion strains, locus YLR113W, strain HOG1, stronger effect = lower value 1.05 | S. cerevisiae deletion strains, locus YLR221C, strain rsa3, stronger effect = lower value 1.04 | S. cerevisiae deletion strains, locus YLR258W, strain gsy2, stronger effect = lower value 1.03 | S. cerevisiae deletion strains, locus YLR262C, strain YPT6 (second series), stronger effect = lower value 0.991 | S. cerevisiae deletion strains, locus YLR262C, strain YPT6, stronger effect = lower value 1.09 | S. cerevisiae deletion strains, locus YLR268W, strain sec22, stronger effect = lower value 1.03 | S. cerevisiae deletion strains, locus YLR320W, strain mms22, stronger effect = lower value 1 | S. cerevisiae deletion strains, locus YLR330W, strain CHS5, stronger effect = lower value 1 | S. cerevisiae deletion strains, locus YLR342W, strain FKS1 (second series), stronger effect = lower value 1.01 | S. cerevisiae deletion strains, locus YLR342W, strain FKS1, stronger effect = lower value 0.975 | S. cerevisiae deletion strains, locus YLR357W, strain rsc2, stronger effect = lower value 0.981 | S. cerevisiae deletion strains, locus YLR370C, strain arc18, stronger effect = lower value 0.996 | S. cerevisiae deletion strains, locus YLR371W, strain rom2, stronger effect = lower value 1.02 | S. cerevisiae deletion strains, locus YLR384C, strain iki3, stronger effect = lower value 0.971 | S. cerevisiae deletion strains, locus YLR418C, strain cdc73, stronger effect = lower value 1.02 | S. cerevisiae deletion strains, locus YML016C, strain PPZ1, stronger effect = lower value 1.02 | S. cerevisiae deletion strains, locus YML032C, strain rad52, stronger effect = lower value 1.03 | S. cerevisiae deletion strains, locus YML120C, strain ndi1, stronger effect = lower value 0.988 | S. cerevisiae deletion strains, locus YML124C, strain tub3, stronger effect = lower value 1.02 | S. cerevisiae deletion strains, locus YMR058W, strain fet3, stronger effect = lower value 0.989 | S. cerevisiae deletion strains, locus YMR078C, strain ctf18, stronger effect = lower value 1.04 | S. cerevisiae deletion strains, locus YMR125W, strain sto1, stronger effect = lower value 0.985 | S. cerevisiae deletion strains, locus YMR129W, stronger effect = lower value 0.985 | S. cerevisiae deletion strains, locus YMR205C, strain PFK2, stronger effect = lower value 1.01 | S. cerevisiae deletion strains, locus YMR223W, strain ubp8, stronger effect = lower value 1.04 | S. cerevisiae deletion strains, locus YMR231W, strain pep5, stronger effect = lower value 0.983 | S. cerevisiae deletion strains, locus YMR307W, strain GAS1, stronger effect = lower value 1.05 | S. cerevisiae deletion strains, locus YNL067W, strain RPL9B, stronger effect = lower value 1.02 | S. cerevisiae deletion strains, locus YNL071W, strain lat1, stronger effect = lower value 0.989 | S. cerevisiae deletion strains, locus YNL153C, strain GIM3, stronger effect = lower value 1.01 | S. cerevisiae deletion strains, locus YNL183C, strain NPR1, stronger effect = lower value 0.991 | S. cerevisiae deletion strains, locus YNL209W, strain ssb2, stronger effect = lower value 0.979 | S. cerevisiae deletion strains, locus YNL233W, strain BNI4, stronger effect = lower value 1.01 | S. cerevisiae deletion strains, locus YNL248C, strain rpa49, stronger effect = lower value 0.984 | S. cerevisiae deletion strains, locus YNL250W, strain rad50, stronger effect = lower value 1.03 | S. cerevisiae deletion strains, locus YNL271C, strain bni1, stronger effect = lower value 1.02 | S. cerevisiae deletion strains, locus YNL298W, strain CLA4, stronger effect = lower value 1.05 | S. cerevisiae deletion strains, locus YNL307C, strain MCK1, stronger effect = lower value 1.04 | S. cerevisiae deletion strains, locus YNL322C, strain KRE1 (second series), stronger effect = lower value 0.974 | S. cerevisiae deletion strains, locus YNL322C, strain KRE1, stronger effect = lower value 1.01 | S. cerevisiae deletion strains, locus YNR049C, strain mso1, stronger effect = lower value 0.996 | S. cerevisiae deletion strains, locus YNR052C, strain pop2, stronger effect = lower value 1.01 | S. cerevisiae deletion strains, locus YOL012C, strain htz1 1.25 | S. cerevisiae deletion strains, locus YOL147C, strain pex11, stronger effect = lower value 1.03 | S. cerevisiae deletion strains, locus YOR001W, strain rrp6, stronger effect = lower value 1.02 | S. cerevisiae deletion strains, locus YOR061W, strain CKA2, stronger effect = lower value 1.01 | S. cerevisiae deletion strains, locus YOR069W, strain VPS5, stronger effect = lower value 1 | S. cerevisiae deletion strains, locus YOR070C, strain gyp1, stronger effect = lower value 0.994 | S. cerevisiae deletion strains, locus YOR080W, strain dia2, stronger effect = lower value 0.968 | S. cerevisiae deletion strains, locus YOR083W, strain WHI5, stronger effect = lower value 0.972 | S. cerevisiae deletion strains, locus YOR106W, strain vam3, stronger effect = lower value 0.971 | S. cerevisiae deletion strains, locus YOR136W, strain idh2, stronger effect = lower value 1.02 | S. cerevisiae deletion strains, locus YOR144C, strain elg1, stronger effect = lower value 1.03 | S. cerevisiae deletion strains, locus YOR184W, strain ser1, stronger effect = lower value 1.02 | S. cerevisiae deletion strains, locus YOR231W, strain MKK1, stronger effect = lower value 1.06 | S. cerevisiae deletion strains, locus YOR265W, strain rbl2, stronger effect = lower value 0.995 | S. cerevisiae deletion strains, locus YOR270C, strain vph1, stronger effect = lower value 1.03 | S. cerevisiae deletion strains, locus YOR290C, strain snf2, stronger effect = lower value 0.997 | S. cerevisiae deletion strains, locus YOR316C, strain cot1, stronger effect = lower value 1.02 | S. cerevisiae deletion strains, locus YPL051W, strain arl3, stronger effect = lower value 0.99 | S. cerevisiae deletion strains, locus YPL078C, strain atp4, stronger effect = lower value 0.967 | S. cerevisiae deletion strains, locus YPL106C, strain sse1, stronger effect = lower value 0.949 | S. cerevisiae deletion strains, locus YPL240C, strain hsp82, stronger effect = lower value 0.99 | S. cerevisiae deletion strains, locus YPL256C, strain CLN2, stronger effect = lower value 0.997 | S. cerevisiae deletion strains, locus YPR119W, strain clb2, stronger effect = lower value 1.02 | S. cerevisiae deletion strains, locus YPR141C, strain kar3, stronger effect = lower value 1.03 | S. cerevisiae deletion strains, locus YPR163C, strain tif3, stronger effect = lower value 1.02 | S. cerevisiae deletion strains, locus YPR167C, strain met16, stronger effect = lower value 1.02 | S. cerevisiae deletion strains, strain wtn01, stronger effect = lower value 1.02 | S. cerevisiae strains, strain wild type, stronger effect = lower value 1
